This note sets out measurements from PubChem BioAssay.

A short description of assay [1]: yeast TOR pathway RPL19A-GFP modulators, primary screen, cell-based, S. cerevisiae, multiplex flow cytometry (AID 1862; in the data active = percent of DMSO control GFP below about 86%;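 also: lower values mimic rapamycin by blocking the RPL19A rise seen in DMSO cells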). The note with it: S. cerevisiae RPL19A-GFP strain, flow cytometry fluorescence, 3 h; at 10 µM; stronger effect = lower value. (Flow cytometry measures light scatter and fluorescence of single cells or particles in a stream.)
Assay [2] in a line: modulators of MEP2-GFP levels in yeast, primary screen, S. cerevisiae, multiplex flow cytometry (AID 1867;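 active = GFP response, as percent of the DMSO control, above the screen-wide mean plus 3 SD, about 139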;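 also: median GFP channel fluorescence of barcode-gated MEP2-GFP cells measured by flow cytometry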). The note with it: S. cerevisiae MEP2-GFP strain, 3 h, at 10 µM, stronger effect = higher value, 100% means same as DMSO wells.
A short description of assay [3]: modulators of CIT2-GFP expression in yeast, primary screen, S. cerevisiae, GFP fusion, multiplex flow cytometry (AID 1870;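 active = percent response above a set limit, the screen-wide mean plus 3 SD, cut at about 130% in these data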;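 also: barcoded CIT2-GFP strain pooled with four other GFP strains with rapamycin as positive control; median GFP fluorescence per well over plate mean of DMSO wells so 100% = DMSO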). The note with it: 3 h, at 10 µM, stronger effect = higher value.
Assay [4] in a line: modulators of LAP4-GFP expression in yeast, primary screen, S. cerevisiae, multiplex flow cytometry (AID 1873;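 active = GFP signal, as percent of the solvent control, above the screen mean plus 3 SD, about 149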). The note with it: 3 h, at 10 µM, stronger effect = higher value.
Assay [5] can be described thus: modulators of AGP1-GFP expression in yeast TOR pathway, primary screen, cell-based, multiplex flow cytometry, S. cerevisiae (AID 1887;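 active = GFP signal above the screen-wide mean plus 3 SD, that is over about 124.5% of the solvent control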;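 also: AGP1-GFP fusion strain of S. cerevisiae within a five-strain barcoded multiplex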). The note with it: 3 h, at 10 µM, stronger effect = higher value.
The nature of assay [6]: inhibitors of CD8+ T cell-vesicle binding, pilot screen, LFA-1/ICAM-1 modulator project, MLPCN validation set, flow cytometry (AID 2523;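 active = response below a set limit, under 55% cells CD8-positive and vesicle-bound, and CD8 cells' 90th-percentile brightness under 279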;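 as to vesicle binding response: mean PE anti-B7-1 fluorescence of CD8+ cells relative to row control; 100% = QL9-loaded vesicles with DMSO vehicle in the same plate row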). The note with it: 2C mouse CD8+ T cells, at 7 µM, stronger effect = lower value; double positive events: measured here: CD8+/vesicle+ event percentage.
The target of assay [7] is Integrin beta-1 (Homo sapiens) + Integrin alpha-4 (Homo sapiens) (UniProt P13612+P05556). Description: inhibition of HUTS-21 binding to VLA-4, pilot screen, VLA-4 allosteric modulator project, U937 cells, HUTS-21 mAb, flow cytometry, validation set (AID 2674).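 Also: antibody binding induced by the VLA-4 ligand LDV present at three times its Kd; 0% = LDV ligand with antibody and no compound and 100% = antibody without LDV.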 The note with it: HUTS-21 LIBS mAb binding, at 6.7 µM, stronger effect = higher value, binding induced by LDV ligand.
Integrin beta-1 (Homo sapiens) + Integrin alpha-4 (Homo sapiens), sequence (P05556 whole entry, looked up): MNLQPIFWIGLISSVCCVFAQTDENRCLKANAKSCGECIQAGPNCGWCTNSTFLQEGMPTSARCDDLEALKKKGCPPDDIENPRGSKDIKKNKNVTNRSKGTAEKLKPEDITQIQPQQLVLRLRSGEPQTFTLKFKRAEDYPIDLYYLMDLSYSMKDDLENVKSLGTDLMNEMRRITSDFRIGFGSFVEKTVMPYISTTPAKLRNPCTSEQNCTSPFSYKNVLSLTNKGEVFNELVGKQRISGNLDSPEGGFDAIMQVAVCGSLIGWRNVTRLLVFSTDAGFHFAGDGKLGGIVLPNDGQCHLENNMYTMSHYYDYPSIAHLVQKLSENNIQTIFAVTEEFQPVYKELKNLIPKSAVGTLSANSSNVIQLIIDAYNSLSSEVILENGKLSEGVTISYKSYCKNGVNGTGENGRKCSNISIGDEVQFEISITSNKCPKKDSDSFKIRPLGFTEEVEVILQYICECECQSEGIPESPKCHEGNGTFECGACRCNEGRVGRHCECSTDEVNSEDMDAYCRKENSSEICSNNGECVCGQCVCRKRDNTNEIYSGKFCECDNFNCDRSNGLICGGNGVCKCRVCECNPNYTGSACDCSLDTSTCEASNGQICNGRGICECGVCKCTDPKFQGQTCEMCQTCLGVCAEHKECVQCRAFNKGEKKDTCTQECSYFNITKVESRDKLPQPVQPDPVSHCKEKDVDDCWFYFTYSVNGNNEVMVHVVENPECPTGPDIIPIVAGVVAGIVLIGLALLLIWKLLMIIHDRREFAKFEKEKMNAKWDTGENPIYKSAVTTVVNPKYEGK
Integrin beta-1 (Homo sapiens) + Integrin alpha-4 (Homo sapiens), sequence (P13612 whole entry, looked up): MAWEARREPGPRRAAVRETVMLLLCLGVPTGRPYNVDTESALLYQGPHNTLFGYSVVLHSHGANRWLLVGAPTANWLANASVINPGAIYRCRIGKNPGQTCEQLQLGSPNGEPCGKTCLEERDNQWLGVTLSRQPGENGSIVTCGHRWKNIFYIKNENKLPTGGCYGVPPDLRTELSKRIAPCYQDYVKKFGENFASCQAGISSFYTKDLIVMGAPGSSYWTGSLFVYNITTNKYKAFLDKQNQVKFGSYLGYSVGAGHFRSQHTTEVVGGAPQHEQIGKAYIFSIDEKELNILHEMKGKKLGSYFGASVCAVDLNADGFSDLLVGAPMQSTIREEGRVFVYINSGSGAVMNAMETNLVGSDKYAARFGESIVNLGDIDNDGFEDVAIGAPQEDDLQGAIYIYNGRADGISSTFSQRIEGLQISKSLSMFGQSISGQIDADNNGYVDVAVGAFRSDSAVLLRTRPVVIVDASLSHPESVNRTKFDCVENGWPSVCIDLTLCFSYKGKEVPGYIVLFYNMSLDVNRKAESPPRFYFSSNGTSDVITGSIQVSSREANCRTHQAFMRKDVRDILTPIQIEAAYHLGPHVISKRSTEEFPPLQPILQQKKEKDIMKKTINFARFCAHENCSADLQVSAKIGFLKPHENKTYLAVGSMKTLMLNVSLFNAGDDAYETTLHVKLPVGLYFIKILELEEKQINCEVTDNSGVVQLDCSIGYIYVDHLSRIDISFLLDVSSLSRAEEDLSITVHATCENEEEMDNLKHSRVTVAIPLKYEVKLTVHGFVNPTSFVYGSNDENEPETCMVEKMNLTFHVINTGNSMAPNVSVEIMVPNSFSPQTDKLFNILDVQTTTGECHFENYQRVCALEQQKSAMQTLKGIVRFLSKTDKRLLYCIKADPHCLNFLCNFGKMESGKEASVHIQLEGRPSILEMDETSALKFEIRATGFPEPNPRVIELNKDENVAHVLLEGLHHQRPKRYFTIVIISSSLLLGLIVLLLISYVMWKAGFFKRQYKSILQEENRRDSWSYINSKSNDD
Assay [8] can be described thus: superoxide lowering in aged yeast cells, pilot screen, validation compound set (AID 2706;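 active = superoxide response below 65% of plate, a cut near 3 SD across the whole screen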;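 also: yeast exposed to compound for one week at 30 degrees C before staining; 100% = mean of all compound wells on the same plate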). The note with it: S. cerevisiae aging, superoxide DHE fluorescence; at 10 µM; stronger effect = lower value.
For assay [9], the target named is Beta-adrenergic receptor kinase 1 (Homo sapiens) (UniProt P25098). The assay can be described thus: GRK2 binders displacing RNA aptamer, biochemical, validation, human GRK2, bead flow cytometry (AID 488806;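 active = aptamer binding inhibition above 30%, about 3 SD of noise from non-fluorescent compounds; inactive = inhibition at or below 30%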). The note with it: bead-bound GRK2, FAM-aptamer displacement, at 10 µM, stronger effect = higher value.
Beta-adrenergic receptor kinase 1 (Homo sapiens), sequence (P25098 whole entry, looked up): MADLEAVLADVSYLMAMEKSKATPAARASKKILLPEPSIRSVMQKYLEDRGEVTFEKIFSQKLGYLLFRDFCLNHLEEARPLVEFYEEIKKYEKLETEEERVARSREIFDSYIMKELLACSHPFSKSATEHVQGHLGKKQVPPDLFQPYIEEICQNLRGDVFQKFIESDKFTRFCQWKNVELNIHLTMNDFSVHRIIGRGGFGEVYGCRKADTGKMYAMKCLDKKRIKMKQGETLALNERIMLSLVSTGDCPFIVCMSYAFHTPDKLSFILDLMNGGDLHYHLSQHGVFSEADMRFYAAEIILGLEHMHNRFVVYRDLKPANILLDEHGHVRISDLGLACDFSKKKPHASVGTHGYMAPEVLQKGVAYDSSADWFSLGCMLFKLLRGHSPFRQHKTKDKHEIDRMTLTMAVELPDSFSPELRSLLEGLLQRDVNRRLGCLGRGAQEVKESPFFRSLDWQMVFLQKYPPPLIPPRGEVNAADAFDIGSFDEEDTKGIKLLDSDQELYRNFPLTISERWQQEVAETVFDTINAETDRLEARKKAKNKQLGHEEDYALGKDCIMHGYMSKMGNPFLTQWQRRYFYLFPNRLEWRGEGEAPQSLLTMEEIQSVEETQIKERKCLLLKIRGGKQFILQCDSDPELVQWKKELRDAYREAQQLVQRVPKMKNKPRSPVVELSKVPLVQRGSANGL
Assay [10] addresses Beta-2 adrenergic receptor (Homo sapiens) (UniProt P07550). The assay can be described thus: beta2AR agonists driving receptor internalization, pilot screen, cell-based, FAP fluorogen, flow cytometry, validation set (AID 504459;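 active = percent response above 42, roughly 3 SD of non-fluorescent test compounds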;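 also: agonist-driven loss of surface beta2AR via internalization measured by FAP dye flow cytometry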). The note with it: Am2.2-beta2AR cells, FAP surface receptor flow cytometry; at 10 µM; stronger effect = higher value.
For assay [11], the target named is AP-2 complex subunit beta (Homo sapiens) (UniProt P63010). The assay can be described thus: inhibitors of arrestin peptide binding to AP2, pilot screen, biochemical, validation set, GST-AP2 beads, flow cytometry (AID 504541;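 active = inhibition above 54%, about 3 SD of non-fluorescent compounds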;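 also: AP2 carries R879A mutation and is captured from E. coli lysate; bead-bound FITC arrestin peptide fluorescence measuring arrestin peptide binding to AP2; 0% = DMSO wells and 100% = excess unlabeled arrestin peptide control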). The note with it: FITC arrestin peptide, at 10 µM, stronger effect = higher value, AP2 beta2 appendage fragment, R879A mutant.
AP-2 complex subunit beta (Homo sapiens), sequence (P63010 whole entry, looked up, the tested form may be a part, one chain of several): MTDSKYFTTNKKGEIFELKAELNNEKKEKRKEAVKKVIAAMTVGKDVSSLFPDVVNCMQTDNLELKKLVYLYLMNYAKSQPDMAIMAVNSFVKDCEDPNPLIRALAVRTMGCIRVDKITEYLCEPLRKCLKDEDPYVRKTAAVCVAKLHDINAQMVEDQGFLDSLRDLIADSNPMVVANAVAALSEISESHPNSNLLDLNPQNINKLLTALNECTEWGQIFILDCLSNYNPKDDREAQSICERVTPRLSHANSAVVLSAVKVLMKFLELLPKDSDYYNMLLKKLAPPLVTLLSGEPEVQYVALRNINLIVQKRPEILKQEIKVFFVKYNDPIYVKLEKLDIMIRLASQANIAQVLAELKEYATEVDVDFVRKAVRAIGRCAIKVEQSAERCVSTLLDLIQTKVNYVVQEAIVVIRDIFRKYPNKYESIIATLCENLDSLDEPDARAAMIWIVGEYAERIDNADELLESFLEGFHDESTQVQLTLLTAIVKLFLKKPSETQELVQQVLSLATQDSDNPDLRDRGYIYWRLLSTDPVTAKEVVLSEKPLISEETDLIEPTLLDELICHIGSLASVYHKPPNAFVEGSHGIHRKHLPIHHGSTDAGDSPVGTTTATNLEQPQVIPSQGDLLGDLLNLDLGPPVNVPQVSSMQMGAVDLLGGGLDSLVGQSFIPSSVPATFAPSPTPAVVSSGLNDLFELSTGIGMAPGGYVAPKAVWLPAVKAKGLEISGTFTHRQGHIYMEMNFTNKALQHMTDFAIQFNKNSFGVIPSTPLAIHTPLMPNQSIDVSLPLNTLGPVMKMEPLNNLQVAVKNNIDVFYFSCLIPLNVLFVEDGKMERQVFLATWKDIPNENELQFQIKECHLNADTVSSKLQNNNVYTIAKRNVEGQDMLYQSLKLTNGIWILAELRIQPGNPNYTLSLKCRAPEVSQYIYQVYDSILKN
Assay [12] is described as follows: yeast V-ATPase proton transport modulators, S. cerevisiae, pHLuorin, HTS validation (AID 504600; in the data active = response above about 15%;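 also: plate controls were DMSO for no effect and reference compound for full effect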). The note with it: S. cerevisiae pHLuorin cytosolic pH, at 10 µM, stronger effect = higher value.
The subject of assay [13] is anti-desmoglein-3 scFv antibody binding to human DSG3. Description: inhibitors of anti-DSG3 scFv binding to DSG3, pilot screen, biochemical, validation compound set, bead-based, flow cytometry (AID 588368;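 active = binding below the plate cutoff, the plate median minus 3 SD, with a reading above zero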;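 also: signal is the median channel fluorescence of bead-bound GFP antibody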). The note with it: Protein G beads, DSG3-Fc, scFv-GFP binding, at 10 µM, stronger effect = lower value.
Assay [14] in a line: inhibitors of fungal efflux pumps CDR1, CDR2, MDR1, pilot screen, validation compound set, multiplex, phenotypic (AID 588506;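 active = efflux inhibition above 0.42, the validation set average plus 4 SD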;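 also: Nile Red retained in cells so higher fluorescence means more efflux inhibition; 0 = negative control wells and 1 = enniatin B 25 µM full block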). The note with it: S. cerevisiae pump-expressing triplex, Nile Red efflux flow cytometry; at 10 µM; stronger effect = higher value; the pumps come from Candida albicans.
In assay [15] the target is ATP-binding cassette sub-family B member 6 (Homo sapiens) (UniProt Q9NP58). The assay can be described thus: ABCB6 transporter inhibitors, pilot screen, K562-ABCB6 cells, flow cytometry, validation set (AID 588550;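 active = inhibition above the screen-wide mean plus 3 SD, about 51%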;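 also: 0% = DMSO wells and 100% = benzethonium chloride 70 µM positive control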). The note with it: K562-ABCB6 porphyrin accumulation, 1 h, at 10 µM, stronger effect = higher value.
ATP-binding cassette sub-family B member 6 (Homo sapiens), sequence (Q9NP58 whole entry, looked up): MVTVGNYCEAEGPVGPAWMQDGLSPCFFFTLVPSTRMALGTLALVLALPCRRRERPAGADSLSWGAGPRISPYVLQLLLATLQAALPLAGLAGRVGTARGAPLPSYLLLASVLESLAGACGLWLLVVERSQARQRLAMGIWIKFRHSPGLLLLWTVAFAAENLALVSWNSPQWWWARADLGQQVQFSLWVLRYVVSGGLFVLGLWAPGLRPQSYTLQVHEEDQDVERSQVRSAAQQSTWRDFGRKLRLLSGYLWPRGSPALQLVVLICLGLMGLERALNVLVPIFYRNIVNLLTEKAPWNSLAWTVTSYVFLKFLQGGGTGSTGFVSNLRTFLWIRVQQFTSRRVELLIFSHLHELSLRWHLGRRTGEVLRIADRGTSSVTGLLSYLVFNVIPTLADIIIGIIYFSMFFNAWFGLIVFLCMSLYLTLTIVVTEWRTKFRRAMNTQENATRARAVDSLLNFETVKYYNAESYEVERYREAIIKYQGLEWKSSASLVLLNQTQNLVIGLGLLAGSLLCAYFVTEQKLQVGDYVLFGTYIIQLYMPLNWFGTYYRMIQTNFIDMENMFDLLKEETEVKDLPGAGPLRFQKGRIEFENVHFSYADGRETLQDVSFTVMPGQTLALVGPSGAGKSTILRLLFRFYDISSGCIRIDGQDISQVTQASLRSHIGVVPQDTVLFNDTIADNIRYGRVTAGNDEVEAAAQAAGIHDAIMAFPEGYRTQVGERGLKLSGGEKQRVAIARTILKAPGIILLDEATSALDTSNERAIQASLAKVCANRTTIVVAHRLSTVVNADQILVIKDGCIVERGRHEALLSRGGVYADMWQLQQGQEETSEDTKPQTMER
Assay [16] in a line: promoters of myeloid differentiation in arrested cells, primary screen, cell-based, GFP/MAC1 double positive, flow cytometry, validation set (AID 588685;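 active = differentiation response of at least 50%, scaled between solvent and reference control, from cells with both markers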;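 also: compound exposure lasts four days before antibody staining and flow analysis; 0% = DMSO wells and 100% = 5 µM fulvestrant positive control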). The note with it: ER-HoxA9 marrow cells, stronger effect = higher value, normalized: vehicle 0, fulvestrant 100.

Structures are written as SMILES. Inconclusive results are not listed. Calls of active or inactive are those of the source.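 The calls were made as follows, unless noted: active = inhibition above 50%, about 3 SD of the validation set; inactive = the rest.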

Beta-2 adrenergic receptor (Homo sapiens), sequence (P07550 whole entry, looked up): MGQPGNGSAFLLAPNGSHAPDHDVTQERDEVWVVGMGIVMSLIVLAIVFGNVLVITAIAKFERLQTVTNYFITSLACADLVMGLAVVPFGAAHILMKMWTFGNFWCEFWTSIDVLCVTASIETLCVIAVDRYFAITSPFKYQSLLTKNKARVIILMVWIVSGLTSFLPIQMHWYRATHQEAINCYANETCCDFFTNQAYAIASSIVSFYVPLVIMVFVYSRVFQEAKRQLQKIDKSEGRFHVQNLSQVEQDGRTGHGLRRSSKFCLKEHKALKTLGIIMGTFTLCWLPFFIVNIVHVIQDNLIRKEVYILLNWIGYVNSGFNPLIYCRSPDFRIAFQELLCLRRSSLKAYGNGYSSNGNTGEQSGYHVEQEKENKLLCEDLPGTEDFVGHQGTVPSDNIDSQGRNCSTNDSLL

Usually inhibition stands for the relative decrease from the control value, in per cent. For `CC(C)c1ccc(NC(=O)CNS(=O)(=O)c2ccc(F)cc2)cc1`, the percent of DMSO control GFP in assay [1] was 99.3% (inactive). Further, the figures for the GFP response vs DMSO in assay [2] and in assay [4] were 107% (inactive) and 120% (inactive), respectively. Moreover, the percent response of DMSO control in assay [3] was 101% (inactive). Also, in [5], the GFP response, % of DMSO was 102% (inactive). For the same molecule, in [6], the double positive events came to 57.6%. Also, in assay [6], the vesicle binding response was 260% (inactive). The inhibition in [7] was -3.16% (inactive); in [11], -6.24% (inactive); in assay [15], 1% (inactive). For the same molecule, the superoxide response (% of plate) in [8] was 114% (inactive). In addition, the aptamer binding inhibition in assay [9] was -1% (inactive). The figures for the response in assay [10] and in [12] were -11.4% (inactive) and -3.77% (inactive), respectively. In addition, the binding (% of control) in assay [13] was 100% (inactive). The efflux inhibition (fraction of control) in [14] was -0.1 (inactive). Further, in [16], the differentiation response is -13.6% (inactive).

`CC(C)(C)c1ccc(/C=C/C(=O)N2CCCCC2)cc1`: the percent of DMSO control GFP in assay [1] is 96.1% (inactive). Moreover, the values for the GFP response vs DMSO in assay [2] and in [4] were 103% (inactive) and 116% (inactive), respectively. Further, the percent response of DMSO control in assay [3] was 78.7% (inactive). Further, the GFP response, % of DMSO in assay [5] is 97.7% (inactive). Besides, the double positive events in assay [6] turned out to be 59.2%. In [6], the vesicle binding response is 150% (inactive). In addition, the inhibition in assay [7] was 10.5% (inactive); in assay [11], 3.48% (inactive); in assay [15], 8% (inactive). Moreover, the superoxide response (% of plate) in assay [8] was 98.8% (inactive). In addition, the aptamer binding inhibition in assay [9] was 1% (inactive). The values for the response in assay [10] and in assay [12] were 46.6% (active) and -0.06% (inactive), respectively. Moreover, the binding (% of control) in [13] is 98.4% (inactive). Besides, in [14], the efflux inhibition (fraction of control) was 0.26 (inactive). Further, in [16], the differentiation response is 8.8% (inactive).

With `Cc1c(NC(=O)c2cccs2)cccc1[N+](=O)[O-]`, the percent of DMSO control GFP in [1] was 102% (inactive). The GFP response vs DMSO in assay [2] is 103% (inactive); in assay [4] it was 107% (inactive). For the same molecule, in assay [3], the percent response of DMSO control is 102% (inactive). The GFP response, % of DMSO in assay [5] was 99.1% (inactive). Further, in [6], the double positive events was determined as 67.8%. For the same molecule, the vesicle binding response in assay [6] is 342% (inactive). Also, the inhibition was 2.93% (inactive) in assay [7], -17.9% (inactive) in assay [11] and 1% (inactive) in assay [15]. Besides, the superoxide response (% of plate) in [8] was 95.5% (inactive). In addition, the aptamer binding inhibition in [9] is -4% (inactive). In addition, the response in assay [10] is 3.73% (inactive); in [12], -1.2% (inactive). For the same molecule, the binding (% of control) in assay [13] was 104% (inactive). In assay [14], the efflux inhibition (fraction of control) is -0.01 (inactive). Besides, the differentiation response in [16] is 18.8% (inactive).

Consider `Cc1ccc(Cl)c(Nc2ccccc2C(=O)O)c1Cl`, for which, in [1], the percent of DMSO control GFP is 98.9% (inactive). For the same molecule, the GFP response vs DMSO in assay [2] was 103% (inactive); in assay [4], 114% (inactive). The percent response of DMSO control in assay [3] was 94.4% (inactive). Further, the GFP response, % of DMSO in assay [5] is 98% (inactive). This molecule also gave a double positive events in assay [6] of 60.7%. Moreover, the vesicle binding response in assay [6] was 123% (inactive). Besides, the inhibition in assay [7] was 2.29% (inactive); in [11], 1.34% (inactive); in assay [15], 2% (inactive). Besides, the superoxide response (% of plate) in [8] is 95.2% (inactive). Further, in [9], the aptamer binding inhibition was 2% (inactive). The response is -14.2% (inactive) in [10] and 11.1% (inactive) in assay [12]. Besides, the binding (% of control) in assay [13] is 103% (inactive). Also, the efflux inhibition (fraction of control) in [14] was -0.13 (inactive). In assay [16], the differentiation response was -4.99% (inactive).

Turning to `Cc1cccc2c(=O)n3c(nc12)CCCCC3`, the percent of DMSO control GFP in assay [1] was 99.3% (inactive). Also, the results for the GFP response vs DMSO in assay [2] and in assay [4] were 101% (inactive) and 119% (inactive), respectively. The percent response of DMSO control in assay [3] is 97.6% (inactive). For the same molecule, in assay [5], the GFP response, % of DMSO is 104% (inactive). In assay [6], this molecule yielded a double positive events of 57%. For the same molecule, the vesicle binding response in assay [6] was 172% (inactive). The inhibition is -14.5% (inactive) in assay [7], -3.62% (inactive) in assay [11] and 2% (inactive) in assay [15]. Further, the superoxide response (% of plate) in assay [8] was 105% (inactive). For the same molecule, the aptamer binding inhibition in assay [9] is -3% (inactive). The values for the response in assay [10] and in assay [12] were -4.11% (inactive) and 0.7% (inactive), respectively. Further, the binding (% of control) in assay [13] is 105% (inactive). Besides, the efflux inhibition (fraction of control) in assay [14] is -0.41 (inactive). Also, the differentiation response in [16] is 36.4% (inactive).
